Shown are actives, neighbours in structure and some others; about 8% of the full set was active somewhere.
MCF10A rerep = DNA re-replication induction in MCF 10a cells; MCF 10A DNA re-replication, Hoechst nuclear intensity, 48 h; Potency, µM (highest dose often 46.1 µM), without a hit: at the highest dose activity, positive = re-replication, most hits filed as activators; 2.9% of 350,000 active; AID 624296; further: % of control where 0% means no effect; nearly all actives have a fitted effect of over 50% in size
HT1080 IDH1KD tx = HT-1080 IDH1 knockdown cell toxicity (counter line); HT-1080 IDH1 knockdown viability, ATP luminescence, 48 h; Potency, µM (highest dose often 46.1 µM), for inactives: top-dose activity, negative = toxicity, hits mostly cytotoxic; 2% of 360,000 active;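 further: 0% = DMSO wells and -100% = cell-free medium wells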
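Luminescent ATP read-out (CellTiter-Glo, 10 min at room temperature) after 48 h compound exposure at 37 °C gave viability of IDH1-knockdown HT-1080 cells. Activity was normalised to DMSO and cell-free wells, then fitted as concentration-response curves.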
KB-V1 cytotox = kills drug-selected multidrug resistant KB-V1 cells. KB-V1 MDR cells viability, CellTiter-Glo, 72 h. Potency, µM (top dose mostly 46.1 µM), hits mostly cytotoxic. 3.4% of 400,000 active. AID 1347076; further: on the % scale 0 is the no-effect control and ±100 the full control effect; nearly all actives have a fitted effect of over 60% in size
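Potencies derive from concentration-effect curves fitted to normalized luminescence (CellTiter-Glo) of KB-V1 cells treated for 72 h at 37 degrees C in phenol-red-free DMEM containing 10% FBS.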
SW480 rerep = induces DNA re-replication in SW480 colon adenocarcinoma cells; SW480 DNA re-replication, Hoechst DNA content imaging, 48 h; Potency, µM (doses to about 46.1 µM), for the others: at the highest dose re-replication activation, hits mostly activators; 1.8% of 340,000 active; further: % of control where 0% means no effect; nearly all actives have a fitted effect of over 55% in size
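Cells (250 per well) received 23 nL compound or DMSO by pin tool and were kept 48 hr at 37 C, 5% CO2. Nuclei were then stained with Hoechst for 40 min and scanned for DNA content.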
HT1080NT lethal = kills 2HG-producing HT-1080-NT fibrosarcoma cells | HT-1080-NT fibrosarcoma viability, CellTiter-Glo ATP luminescence, 48 h | Potency, µM (top dose mostly 46.1 µM), for inactives: at the top dose activity, negative = less viability, actives largely listed as cytotoxic | 1.6% of 360,000 active | AID 686970;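 further: NT is the 2HG producing partner of a matched IDH1 knockdown line; 0% = DMSO-treated cells and -100% = media-only wells without cells; nearly all actives have a fitted effect of over 55% in size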
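Compounds were tested in concentration-response format on HT-1080-NT cells for 48 hours at 37 degrees C. Cell viability came from CellTiter-Glo luminescence; curves were classified by r2, response magnitude and activity.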
KB-3-1 cytotox = kills parental KB-3-1 adenocarcinoma cells | KB-3-1 viability, CellTiter-Glo ATP luminescence, 72 h | Potency, µM (doses to about 46.1 µM), hits mostly cytotoxic | 1.4% of 400,000 active; further: on the % scale 0 is the no-effect control and ±100 the full control effect; nearly all actives have a fitted effect of over 60% in size
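Here the drug-naive KB-3-1 line serves as comparator for MDR sub-line selectivity; cells received compound titrations, 72 h at 37 °C, then CellTiter-Glo readout.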
* marks the source's active call; other numbers are inactive results; i = inactive; ? = inconclusive; . = no result given; [ ] = dose if it differs, or a comment. The call rests on the fitted dose curve; in most records, active means well fitted curve in the direction sought with a large enough effect; inconclusive means small, poorly fitted or top-dose-only effect, or another doubt; inactive means no such curve, though single readings can be large; an effect the other way counts as inactive or inconclusive. Potency means the concentration at half of the fitted maximal effect.

SMILES	MCF10A rerep	HT1080 IDH1KD tx	KB-V1 cytotox	SW480 rerep	HT1080NT lethal	KB-3-1 cytotox
Cc1cccc(Nc2ccc(C(=O)O)cc2[N+](=O)[O-])c1C	-2%	4%	i	-4%	-1%	i
O=C(NC1CCCCC1)c1ccc([N+](=O)[O-])o1	16µM*	?	?	?	?	?
COC(=O)c1c(NS(=O)(=O)Cc2ccccc2)sc2c1CCCC2	-9%	-3%	?	3%	2%	i
Cc1nnnn1/C(=C\c1ccccc1)C(=O)OCC(=O)NC1CCCCC1	?	18µM*	i	23µM*	?	i
O=C(Nc1nc(-c2ccc(Oc3ccccc3)cc2)cs1)C1=COCCO1	19%	?	18µM*	-5%	2%	?
O=C(CSc1nnc(CCc2ccccc2)n1-c1ccc(Cl)cc1)NCc1ccccc1	17%	-4%	?	4%	-1%	i
Cc1ccc(C(=O)O/N=C(\N)Cc2ccc([N+](=O)[O-])cc2)c(Cl)c1	18µM*	-2%	i	?	-4%	?
COc1ccc(OC)c(NC(=O)CN(Cc2ccc(F)cc2)C2CCCCC2)c1	18µM*	?	?	1%	?	16µM*
O=C(c1ccco1)N(CC1CCCO1)c1nc(-c2ccccc2)cs1 (stereo not drawn)	?	?	23µM*	26%	?	?
Cn1c(=O)n(C)c2cc(NC(=O)c3ccc(F)cc3)c(Br)cc21	12%	12%	i	-5%[9.22 µM]	10%	i
O=C1CC(c2ccc3c(c2)OCCO3)Oc2ccccc21 (stereo not drawn)	?	-3%	i	?	16%	i
CN(C)C(CNC(=O)c1ccc(-c2ccccc2)cc1)c1ccccc1 (stereo not drawn)	14%	16µM*	i	?	16µM*	i
CCc1ccc2c(c1)C1(NN=C(c3ccc(C)cc3)S1)C(=O)N2 (stereo not drawn)	6.5µM*	21µM*	?	?	?	?
O=C(c1ccc(CS(=O)c2cccc(Cl)c2)o1)N1CCCCCC1 (stereo not drawn)	-5%	10%	23µM*	-15%	10%	i
CCc1nc(Nc2ccccc2)c2nnn(Cc3ccccc3)c2n1	?	-6%	i	-3%	-18%	i
COc1cc(OC)c(NC(=O)c2c(C)nn(-c3ccc(C)cc3)c2-n2cccc2)cc1Cl	.	.	?	.	.	23µM*
O=C(NC(=S)Nc1cc(-c2nc3ccccc3[nH]2)ccc1Cl)c1ccc2c(c1)OCO2	3.3µM*	?	7.3µM*	5.8µM*	-17%	18µM*
CC1CC(C)CN(S(=O)(=O)c2ccc(F)c(C(=O)Nc3ccc(Cl)cc3F)c2)C1 (stereo not drawn)	2%	0%	i	-3%	17%	i
CCC(C)(C)n1nnnc1C(c1ccc(C)cc1)N(Cc1ccco1)Cc1cccs1 (stereo not drawn)	?	?	11µM*	11%[9.22 µM]	-12%	?
O=C(C[n+]1ccc2ccccc2c1)c1ccc(NC(=O)c2ccccc2)cc1	2%	-17%	i	-4%	-13%	21µM*
CN=C1NC(C)(C)C2CCC(C)(CC2)S1	12µM*	6%	i	2%	7%	i
N#Cc1c(SCC(=O)Nc2nc3ccc(Br)cc3s2)sc2c(O)cc(=O)[nH]c12	15%	-14%	?	12µM*	-5%	i
O=C(N/N=C/c1ccncc1)c1cc2c(ccc3ccccc32)o1	-7%	6%	?	-2%	-2%	i
Cc1ccc(S(=O)(=O)NCCOc2nc(N(C)C)nc(N(C)C)n2)cc1	1%	-1%	i	-2%	0%	i
O=C(c1ccc(Br)cc1)N(Cc1nc2ccccc2c(=O)[nH]1)C1CCCC1	0%	23µM*	?	?	?	16µM*
Cc1ccc(Nc2nc(CSc3nnnn3C)cs2)cc1	16%	1%	23µM*	-4%	11%	i

From PubChem BioAssay
